# Several values for one entry are separate records, joined by “and”; a condition that tells them apart may be missing. Equal values may be shown once. Records with an inconclusive call do not appear. A call without a number means that no potency is given here. Activity calls are given as the source filed them. Unless noted, the call rests on the fitted dose curve.
# Key:
# [1] = target: Glucocorticoid receptor (Homo sapiens) (UniProt P04150); test: qHTS assay for small molecule agonists of glucocorticoid receptor signaling (AID 588532; active means well fitted curve in the direction sought with a large enough effect in the signal ratio, with a control signal flat; the % refers to the signal ratio); settings: HeLa MMTV-bla, beta-lactamase ratio, agonist, 18 h; stronger effect = higher value; percent of dexamethasone control, DMSO zero
# Method in brief: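 Agonist-mode qHTS: GRE-driven beta-lactamase in HeLa cells exposed 18 h to titrated compounds (up to 92 uM), then CCF4 ratio read after 2 h at RT; Hill-fitted EC50, efficacy relative to 0.1 uM dexamethasone.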
# [2] = target: Peroxisome proliferator-activated receptor gamma (Homo sapiens) (UniProt P37231); test: qHTS assay for small molecule antagonists of peroxisome proliferator-activated receptor gamma signaling (AID 588537; active means well fitted inhibition curve with a large enough effect in the signal ratio, with a control signal flat, not every such curve was filed as active; the % refers to the signal ratio;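 further: reporter cells co-stimulated with 50 nM rosiglitazone agonist during compound treatment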); settings: HEK293 PPARg-UAS-bla, beta-lactamase ratio, antagonist mode; series mostly up to 76.8 µM
# Method in brief: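 Antagonist-mode β-lactamase reporter screen run as a titration series. HEK293 PPARγ-UAS-bla cells are stimulated with rosiglitazone (50 nM final) for 16 h, then CCF4 is read at 460/530 nm. Data are scaled between DMSO and rosiglitazone and fitted to the Hill equation.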
# [3] = target: Vitamin D3 receptor (Homo sapiens) (UniProt P11473); test: qHTS assay for small molecule antagonists of vitamin D receptor signaling (AID 588541); settings: HEK293T VDR-UAS-bla, beta-lactamase ratio, antagonist mode; series mostly up to 76.7 µM;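 further: receptor activated by calcitriol during compound treatment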
# Method in brief: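 Antagonist-mode beta-lactamase reporter assay: HEK293T VDR-UAS-bla cells were exposed to titrated compound alongside 1-alpha,25-dihydroxyvitamin D3 at 3 nM final for 16 h. Values were normalized to the 50 nM agonist control and DMSO basal, with IC50 and efficacy from Hill equation fits.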
# [4] = target: Vitamin D3 receptor (Homo sapiens) (UniProt P11473); test: qHTS assay for small molecule agonists of vitamin D receptor signaling (AID 588543); settings: HEK293T VDR-UAS-bla, beta-lactamase ratio, 16 h; series mostly up to 76.8 µM
# Method in brief: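 Reporter cells (HEK293T, VDR-UAS-bla) were seeded in medium with 2% charcoal-stripped serum and incubated 5 h, then compounds in concentration series were added for 16 h at 37 °C. Stimulation was scaled between DMSO basal and 50 nM 1α,25-dihydroxyvitamin D3.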
# [5] = target: Glucocorticoid receptor (Homo sapiens) (UniProt P04150); test: qHTS assay for small molecule antagonists of glucocorticoid receptor signaling (AID 588533; active means well fitted inhibition curve with a large enough effect in the signal ratio, with a control signal flat, not every such curve was filed as active; the % refers to the signal ratio;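 further: cells stimulated with 2 nM dexamethasone as agonist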); settings: HeLa MMTV-bla, GRE beta-lactamase ratio, antagonist mode, 18 h; series mostly up to 76.8 µM
# Method in brief: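 Antagonist-mode qHTS: compound titrations added to GRE-bla HeLa cells, then dexamethasone 2 nM final; 18 h, 37 C. CCF4 FRET fluorescence normalized to dexamethasone and DMSO; IC50 from Hill fit.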
# [6] = qHTS assay for small molecule antagonists of peroxisome proliferator-activated receptor delta signaling (AID 588535; active means well fitted inhibition curve with a large enough effect in the signal ratio, with a control signal flat, not every such curve was filed as active; the % refers to the signal ratio; further: potency means the concentration at half of the fitted maximal effect;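 on max response: cells co-treated with a PPAR-delta agonist as stimulator during compound exposure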); settings: HEK293T PPARd-UAS-bla, beta-lactamase FRET ratio, 18 h; 460 nm channel
# Method in brief: (§1)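 Titrations were run on PPAR-delta-UAS-bla HEK293T cells in charcoal/dextran-stripped serum, incubated 18 h at 37 C. CCF4 fluorescence (460/530 nm) after 2 h RT; Hill equation yields IC50 and maximal response.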
# [7] = target: Peroxisome proliferator-activated receptor delta (Homo sapiens) (UniProt Q03181); test: as above; settings: HEK293T PPARd-UAS-bla, beta-lactamase FRET ratio, 18 h; series mostly up to 76.7 µM
# Method in brief: as §1
# [8] = target: Peroxisome proliferator-activated receptor gamma (Homo sapiens) (UniProt P37231); test: qHTS assay for small molecule agonists of peroxisome proliferator-activated receptor gamma signaling (AID 588536; active means well fitted curve in the direction sought with a large enough effect in the signal ratio, with a control signal flat, not every such curve was filed as active; the % refers to the signal ratio); settings: HEK293 PPARg-UAS-bla, beta-lactamase ratio, 16 h, percent of rosiglitazone response, DMSO as zero; series mostly up to 76.7 µM
# Method in brief: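 Cells were plated and held 6–6.5 h at 37 C, then compounds were added as a titration series. After a further 16 h, CCF4 dye was loaded for 2 h at room temperature and emission at 460/530 nm recorded.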
# Peroxisome proliferator-activated receptor delta (Homo sapiens), sequence (Q03181 whole entry, looked up): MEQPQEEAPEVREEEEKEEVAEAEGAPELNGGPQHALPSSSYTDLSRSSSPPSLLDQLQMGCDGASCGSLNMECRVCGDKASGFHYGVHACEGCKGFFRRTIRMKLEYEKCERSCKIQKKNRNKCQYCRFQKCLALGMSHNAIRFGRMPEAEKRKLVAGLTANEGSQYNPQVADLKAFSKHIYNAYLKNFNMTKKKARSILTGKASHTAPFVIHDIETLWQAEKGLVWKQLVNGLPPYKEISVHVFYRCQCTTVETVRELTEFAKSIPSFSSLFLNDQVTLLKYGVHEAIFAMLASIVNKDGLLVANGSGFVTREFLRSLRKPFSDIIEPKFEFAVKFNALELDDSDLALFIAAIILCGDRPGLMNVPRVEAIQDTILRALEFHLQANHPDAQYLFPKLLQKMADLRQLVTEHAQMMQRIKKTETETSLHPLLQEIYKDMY
# Glucocorticoid receptor (Homo sapiens), sequence (P04150 whole entry, looked up): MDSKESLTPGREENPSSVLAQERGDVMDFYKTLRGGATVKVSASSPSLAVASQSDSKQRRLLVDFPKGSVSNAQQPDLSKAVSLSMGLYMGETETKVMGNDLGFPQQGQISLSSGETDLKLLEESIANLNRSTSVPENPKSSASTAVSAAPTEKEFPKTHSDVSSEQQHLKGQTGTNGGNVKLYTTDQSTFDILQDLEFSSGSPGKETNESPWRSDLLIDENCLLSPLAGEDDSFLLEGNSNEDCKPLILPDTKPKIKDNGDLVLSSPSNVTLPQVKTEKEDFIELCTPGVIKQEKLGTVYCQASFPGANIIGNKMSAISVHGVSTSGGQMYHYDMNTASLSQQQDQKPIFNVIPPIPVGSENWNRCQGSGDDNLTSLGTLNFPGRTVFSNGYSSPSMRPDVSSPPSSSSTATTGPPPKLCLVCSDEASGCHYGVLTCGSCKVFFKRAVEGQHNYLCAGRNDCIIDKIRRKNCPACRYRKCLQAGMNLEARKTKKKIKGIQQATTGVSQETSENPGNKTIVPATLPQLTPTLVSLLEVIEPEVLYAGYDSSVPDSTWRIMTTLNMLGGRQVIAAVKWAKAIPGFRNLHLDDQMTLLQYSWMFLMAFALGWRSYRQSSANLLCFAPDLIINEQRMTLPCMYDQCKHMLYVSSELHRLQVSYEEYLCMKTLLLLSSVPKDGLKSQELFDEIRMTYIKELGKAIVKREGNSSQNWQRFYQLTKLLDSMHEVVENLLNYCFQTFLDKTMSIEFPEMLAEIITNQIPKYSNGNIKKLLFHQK
# Peroxisome proliferator-activated receptor gamma (Homo sapiens), sequence (P37231 whole entry, looked up): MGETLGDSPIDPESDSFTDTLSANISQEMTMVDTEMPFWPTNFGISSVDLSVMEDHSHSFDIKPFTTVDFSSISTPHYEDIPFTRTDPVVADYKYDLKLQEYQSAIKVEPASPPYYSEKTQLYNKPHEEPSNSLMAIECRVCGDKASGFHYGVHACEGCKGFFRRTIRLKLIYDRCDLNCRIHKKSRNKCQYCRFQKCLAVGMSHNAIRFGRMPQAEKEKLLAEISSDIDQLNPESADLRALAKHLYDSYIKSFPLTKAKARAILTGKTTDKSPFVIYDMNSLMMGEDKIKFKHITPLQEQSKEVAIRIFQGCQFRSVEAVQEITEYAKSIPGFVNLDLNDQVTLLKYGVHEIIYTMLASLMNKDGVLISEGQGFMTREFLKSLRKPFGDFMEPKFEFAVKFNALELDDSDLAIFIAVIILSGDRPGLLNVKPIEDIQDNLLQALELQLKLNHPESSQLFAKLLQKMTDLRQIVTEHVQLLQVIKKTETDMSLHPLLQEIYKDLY
# Vitamin D3 receptor (Homo sapiens), sequence (P11473 whole entry, looked up): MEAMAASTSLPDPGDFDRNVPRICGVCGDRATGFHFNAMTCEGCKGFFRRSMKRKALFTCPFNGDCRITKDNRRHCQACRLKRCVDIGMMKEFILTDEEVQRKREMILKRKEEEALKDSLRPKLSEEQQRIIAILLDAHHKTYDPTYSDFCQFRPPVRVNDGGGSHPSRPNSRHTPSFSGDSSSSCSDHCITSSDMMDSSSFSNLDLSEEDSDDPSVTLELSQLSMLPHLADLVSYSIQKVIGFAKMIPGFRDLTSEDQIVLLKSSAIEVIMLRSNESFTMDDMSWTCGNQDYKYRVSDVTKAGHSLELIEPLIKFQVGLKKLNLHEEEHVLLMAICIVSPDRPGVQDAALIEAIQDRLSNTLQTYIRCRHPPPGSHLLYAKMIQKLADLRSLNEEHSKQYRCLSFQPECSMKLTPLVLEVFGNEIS
SMILES,activation [1],outcome [2],outcome [3],outcome [4],outcome [5],max response [6],Potency [7],outcome [8]
C1CCCC1,2.06% (inactive),inactive,inactive,inactive,,,,
C/C(C=O)=C/c1ccccc1,,inactive,inactive,inactive,inactive,-13.6%,inactive,inactive
O=Nc1ccc(NO)cc1,5.11% (inactive),,,inactive,,-72.9%,12.6 µM (active),inactive
Cc1cccc(C)c1,,inactive,inactive,inactive,inactive,-14.1%,,inactive
S=C([S-])NCCNC(=S)[S-].[Zn+2],,inactive,,inactive,inactive,,,inactive
C=Cc1ccccn1,-3.05% (inactive),inactive,,inactive,,,,inactive
CC1(N)CCC(C(C)(C)N)CC1 (centres undefined),7.57% (inactive),,inactive,inactive,,,,
C=CCCCC,,inactive,inactive,inactive,inactive,22.6%,inactive,inactive
Cc1ccc2nc(-c3ccc(N)cc3)sc2c1S(=O)(=O)O,22.8% (inactive),inactive,inactive,,,,,
CC(C)C(C)C,-6.49% (inactive),inactive,,,,,,inactive
CCCC=O,-2.2% (inactive),,inactive,inactive,,10.5%,inactive,
OC/C(Br)=C(\Br)CO,,inactive,,inactive,inactive,,,inactive
O=Cc1ccc(C(=O)O)cc1,3.49% (inactive),,,,,,,inactive
CC(=O)c1nccs1,-5.55% (inactive),,,inactive,,-6.53%,inactive,inactive
Cc1ccccc1C(=O)O,-5.56% (inactive),,inactive,inactive,,,,inactive
COc1ccc(N)c(OC)c1,4.84% (inactive),inactive,inactive,inactive,,,,inactive
Nc1ccccc1[N+](=O)[O-],,inactive,,,inactive,35.9%,inactive,inactive
Nc1nc(CC(=O)O)cs1,1.59% (inactive),inactive,,inactive,,,,inactive
CC1=C(/C=C/C(C)=C/C=C/C(C)=C\C=O)C(C)(C)CCC1,1.42% (inactive),,,inactive,,,,
ON=C1CCCCC1,,inactive,,inactive,inactive,-2.32%,inactive,inactive
O=Cc1ccccc1Cl,,inactive,inactive,inactive,inactive,,,inactive
CC(=O)C1(C)CC2=C(CCCC2(C)C)CC1C (centres undefined),-5.53% (inactive),,inactive,inactive,,12.6%,inactive,inactive
Fc1ccccc1,1.06% (inactive),,inactive,,,0.384%,inactive,
Cc1ccc(C)c([N+](=O)[O-])c1,-1.28% (inactive),inactive,,inactive,,-7.2%,inactive,
C=C(C)OC(C)=O,-3.17% (inactive),,,,,,,inactive

SMILES,activation [1],outcome [2],outcome [3],outcome [4],outcome [5],max response [6],Potency [7],outcome [8]
Cc1cccc(C)c1[N+](=O)[O-],4.67% (inactive) and -8.43% (inactive),inactive,inactive,inactive,,9.63% and 31.4%,inactive,
CC(=O)c1ccc([N+](=O)[O-])cc1,,,inactive,inactive,inactive,10.4%,inactive,inactive
NC(=O)c1cccc([N+](=O)[O-])c1,,inactive,,,inactive,-10.1%,inactive,
CC(=O)OC(C)=O,,inactive,inactive,inactive,inactive,,,inactive
CC(C)(O)C(=O)O,5.7% (inactive),,,inactive,,57.5%,inactive,
CC(=O)c1cc(C)oc1C,,,,inactive,inactive,-4.12%,,inactive
C=C(C)C(=O)OCC(C)O (centres undefined),-4.2% (inactive),,inactive,inactive,,24.5%,inactive,
c1ccc2c(c1)Oc1ccccc1S2,,,inactive,inactive,inactive,19.7%,inactive,
O=Cc1c(Cl)cccc1Cl,,inactive,inactive,inactive,inactive,-29.6%,inactive,inactive
CCCCOCCOCCSC#N,,,,inactive,inactive,34.7%,,
NC(=O)NC(N)=O,,,,,,34.3%,inactive,inactive
O=[N+]([O-])c1cccc(Cl)c1,,inactive,inactive,inactive,,4.21%,inactive,
COC(=O)CC#N,,inactive,inactive,inactive,,,,inactive
N#CCc1ccccc1[N+](=O)[O-],,,inactive,inactive,,42%,inactive,inactive
ClC/C=C/CCl,,inactive,inactive,inactive,,,,inactive
CC(=O)c1ccccc1[N+](=O)[O-],,inactive,inactive,inactive,,4.84%,,inactive
NCCCCCCN,,inactive,inactive,inactive,,-19.3%,inactive,inactive
CCCCCNCCCCC,,,inactive,inactive,,-18.6%,inactive,
O=C(O)CNC(=O)c1ccc(CO)o1,,inactive,,,,35.1%,inactive,inactive
Cc1ccc(Br)cc1,,inactive,inactive,inactive,,4.44%,inactive,inactive
CC1CCCO1 (centres undefined),,,inactive,inactive,,6.05%,,inactive
Cc1cccc(C)c1O,,inactive,inactive,inactive,,-20.4%,inactive,inactive
CC(C)(C)OCC1CO1 (centres undefined),,,inactive,inactive,,,,inactive
CCCOCC(C)O (centres undefined),,inactive,inactive,,,-0.284%,inactive,inactive
Cc1cccc(C(=O)O)c1[N+](=O)[O-],,inactive,,inactive,,,,

SMILES,activation [1],outcome [2],outcome [3],outcome [4],outcome [5],max response [6],Potency [7],outcome [8]
[O-]/[N+](=N\O)c1ccccc1,,,inactive,inactive,,,,inactive
Cc1cccc2ccccc12,,inactive,inactive,inactive,,,,inactive
CCOc1cccc(N)c1,,inactive,inactive,inactive,,-10.6%,inactive,inactive
COC(=O)CS,,inactive,inactive,inactive,,,,
NC(=O)c1ccccc1[N+](=O)[O-],,inactive,,,,-1.98%,inactive,inactive
c1ccc2n[nH]nc2c1,,,,,,-32.1%,inactive,inactive
c1ccc(Nc2ccccc2)cc1,,inactive,,inactive,,-10.2% and 19.6%,,inactive
O=C(O)CN(CC(=O)O)CC(=O)O,,inactive,,,,,,inactive
Cc1cscn1,,inactive,inactive,inactive,,-36.6%,inactive,inactive
Cc1cccc2cccnc12,,inactive,inactive,inactive,,-4.69%,inactive,
Cc1ccc(C(C)(C)C)cc1,,,inactive,inactive,,-8.71%,inactive,
CC(=O)CCc1ccccc1,,,inactive,inactive,,,,inactive
CCC=O,,,,inactive,,-3.11%,inactive,inactive
CCCCCCCCN,,inactive,inactive,inactive,,13.3%,inactive,
Cc1ccccc1C=O,,,,inactive,inactive,,,inactive
Cc1ccc2c(c1[N+](=O)[O-])C(=O)c1ccccc1C2=O,,,,inactive,,,,
C[C@@H]1CC2(OC3C[C@@]4(C)C5=CC[C@H]6C(C)(C)C(O[C@@H]7OC[C@@H](O)[C@H](O)[C@H]7O)CC[C@@]67C[C@@]57CC[C@]4(C)C31)OC(O)C1(C)OC21 (some centres undefined),,,inactive,,,,,
C/C=C(/C)C#N,,,inactive,,,26.2%,inactive,inactive
CCCCC(CC)CNCC(CC)CCCC (centres undefined),,,inactive,inactive,,11.3%,inactive,
Nc1cc([N+](=O)[O-])ccc1C(=O)O,,inactive,inactive,inactive,,-33% and 11%,inactive,inactive
C=C(C)C(N)=O,,,inactive,inactive,,,,inactive
CC(=O)OCc1ccco1,,,inactive,inactive,,-12.4%,inactive,inactive
Nc1ccccc1S(=O)(=O)O,,inactive,inactive,inactive,,-23.8%,inactive,inactive
CCCCC(CC)C(=O)O (centres undefined),,inactive,,,,18%,inactive,inactive
COC(=O)c1ccccc1,,inactive,inactive,inactive,,19.3%,inactive,inactive

# Source: PubChem BioAssay (NCATS)
